In the supplement of paper PMC11732987, “Enantioselective OTUD7B fragment discovery through chemoproteomics screening and high-throughput optimisation” (Communications Chemistry, 2025):

Assays:
Assay in all cases: log2 ratio of Biotin-Ahx-Ub-VS probe labelling (fragment/DMSO); higher = less target engagement (more negative = stronger competition), active = hit call of the paper (q ≤ 0.05, log2 ratio ≤ -1)
Settings in all cases: compound concentration: 200 uM; treatment time: 3 h
[1] = target: T1, USP19 (UniProt O94966)
T1 sequence (whole entry): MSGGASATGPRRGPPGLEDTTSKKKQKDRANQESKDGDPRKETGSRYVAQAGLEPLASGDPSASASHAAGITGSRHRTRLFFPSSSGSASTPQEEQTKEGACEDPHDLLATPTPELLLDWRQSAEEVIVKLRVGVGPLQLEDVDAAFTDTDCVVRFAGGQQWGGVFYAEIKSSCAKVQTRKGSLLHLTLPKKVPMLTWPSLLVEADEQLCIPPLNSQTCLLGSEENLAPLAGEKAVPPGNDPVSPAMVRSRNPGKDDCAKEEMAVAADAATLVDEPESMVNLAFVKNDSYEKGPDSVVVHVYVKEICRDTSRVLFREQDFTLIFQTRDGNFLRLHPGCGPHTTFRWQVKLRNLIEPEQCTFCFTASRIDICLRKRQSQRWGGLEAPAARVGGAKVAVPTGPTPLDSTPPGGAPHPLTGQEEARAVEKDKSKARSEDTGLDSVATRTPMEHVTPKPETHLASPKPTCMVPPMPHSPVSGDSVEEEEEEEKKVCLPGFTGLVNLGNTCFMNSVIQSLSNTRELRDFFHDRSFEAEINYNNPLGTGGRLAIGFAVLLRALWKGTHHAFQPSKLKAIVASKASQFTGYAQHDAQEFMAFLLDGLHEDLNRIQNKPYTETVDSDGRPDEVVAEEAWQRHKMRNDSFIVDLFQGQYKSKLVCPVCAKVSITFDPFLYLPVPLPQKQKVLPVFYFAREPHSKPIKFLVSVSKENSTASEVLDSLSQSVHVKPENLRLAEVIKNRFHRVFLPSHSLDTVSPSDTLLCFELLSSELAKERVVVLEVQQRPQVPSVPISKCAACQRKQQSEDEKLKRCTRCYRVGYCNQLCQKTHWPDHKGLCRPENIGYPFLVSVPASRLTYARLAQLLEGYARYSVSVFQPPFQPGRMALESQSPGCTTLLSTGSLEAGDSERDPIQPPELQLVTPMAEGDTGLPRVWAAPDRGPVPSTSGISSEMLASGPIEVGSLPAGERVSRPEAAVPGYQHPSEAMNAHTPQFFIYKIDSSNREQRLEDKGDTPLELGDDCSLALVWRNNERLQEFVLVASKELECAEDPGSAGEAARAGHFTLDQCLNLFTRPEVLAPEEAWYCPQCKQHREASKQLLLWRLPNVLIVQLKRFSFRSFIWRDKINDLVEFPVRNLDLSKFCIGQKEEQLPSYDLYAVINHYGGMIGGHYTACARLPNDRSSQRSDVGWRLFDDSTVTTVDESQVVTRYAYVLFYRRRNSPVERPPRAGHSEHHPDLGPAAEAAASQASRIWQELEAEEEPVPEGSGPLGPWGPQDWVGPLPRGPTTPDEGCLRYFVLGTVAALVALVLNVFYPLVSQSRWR
Procedure, shortened: (§1)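 Labelling with Biotin-Ahx-Ub-VS (0.5 µM final, 1 h) followed a 3 h triplicate treatment of HEK293T lysate (495 µg per sample, Tris/CHAPS/IGEPAL buffer with protease inhibitors) with fragment at 200 µM or vehicle. Labelled DUBs were NeutrAvidin-enriched, digested with LysC and trypsin, and run by diaPASEF LC-MS/MS. The values, average log2 fragment/vehicle ratios by unpaired t-test, come from global-median-normalised Spectronaut label-free quantities. Proteins with ≥2 unique peptides were used.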

[2] = target: T2, USP22 (UniProt Q9UPT9)
T2 sequence (whole entry): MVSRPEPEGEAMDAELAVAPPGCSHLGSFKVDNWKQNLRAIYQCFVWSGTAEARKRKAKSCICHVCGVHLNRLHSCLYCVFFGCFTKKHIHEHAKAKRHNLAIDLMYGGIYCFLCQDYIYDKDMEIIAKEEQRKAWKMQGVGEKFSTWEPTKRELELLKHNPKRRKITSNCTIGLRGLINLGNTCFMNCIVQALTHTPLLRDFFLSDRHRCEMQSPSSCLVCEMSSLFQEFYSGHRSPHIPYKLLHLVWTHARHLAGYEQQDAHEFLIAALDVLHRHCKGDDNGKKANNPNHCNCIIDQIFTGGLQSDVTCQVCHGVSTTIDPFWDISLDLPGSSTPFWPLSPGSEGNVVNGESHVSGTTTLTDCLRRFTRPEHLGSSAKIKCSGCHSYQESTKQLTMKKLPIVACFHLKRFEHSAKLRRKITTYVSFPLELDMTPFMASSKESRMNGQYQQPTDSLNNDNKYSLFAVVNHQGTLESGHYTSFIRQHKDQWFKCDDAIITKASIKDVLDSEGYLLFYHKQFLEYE
Procedure, shortened: as §1

[3] = target: USP24 (UniProt Q9UPU5)
Chain of USP24 (Q9UPU5 whole entry): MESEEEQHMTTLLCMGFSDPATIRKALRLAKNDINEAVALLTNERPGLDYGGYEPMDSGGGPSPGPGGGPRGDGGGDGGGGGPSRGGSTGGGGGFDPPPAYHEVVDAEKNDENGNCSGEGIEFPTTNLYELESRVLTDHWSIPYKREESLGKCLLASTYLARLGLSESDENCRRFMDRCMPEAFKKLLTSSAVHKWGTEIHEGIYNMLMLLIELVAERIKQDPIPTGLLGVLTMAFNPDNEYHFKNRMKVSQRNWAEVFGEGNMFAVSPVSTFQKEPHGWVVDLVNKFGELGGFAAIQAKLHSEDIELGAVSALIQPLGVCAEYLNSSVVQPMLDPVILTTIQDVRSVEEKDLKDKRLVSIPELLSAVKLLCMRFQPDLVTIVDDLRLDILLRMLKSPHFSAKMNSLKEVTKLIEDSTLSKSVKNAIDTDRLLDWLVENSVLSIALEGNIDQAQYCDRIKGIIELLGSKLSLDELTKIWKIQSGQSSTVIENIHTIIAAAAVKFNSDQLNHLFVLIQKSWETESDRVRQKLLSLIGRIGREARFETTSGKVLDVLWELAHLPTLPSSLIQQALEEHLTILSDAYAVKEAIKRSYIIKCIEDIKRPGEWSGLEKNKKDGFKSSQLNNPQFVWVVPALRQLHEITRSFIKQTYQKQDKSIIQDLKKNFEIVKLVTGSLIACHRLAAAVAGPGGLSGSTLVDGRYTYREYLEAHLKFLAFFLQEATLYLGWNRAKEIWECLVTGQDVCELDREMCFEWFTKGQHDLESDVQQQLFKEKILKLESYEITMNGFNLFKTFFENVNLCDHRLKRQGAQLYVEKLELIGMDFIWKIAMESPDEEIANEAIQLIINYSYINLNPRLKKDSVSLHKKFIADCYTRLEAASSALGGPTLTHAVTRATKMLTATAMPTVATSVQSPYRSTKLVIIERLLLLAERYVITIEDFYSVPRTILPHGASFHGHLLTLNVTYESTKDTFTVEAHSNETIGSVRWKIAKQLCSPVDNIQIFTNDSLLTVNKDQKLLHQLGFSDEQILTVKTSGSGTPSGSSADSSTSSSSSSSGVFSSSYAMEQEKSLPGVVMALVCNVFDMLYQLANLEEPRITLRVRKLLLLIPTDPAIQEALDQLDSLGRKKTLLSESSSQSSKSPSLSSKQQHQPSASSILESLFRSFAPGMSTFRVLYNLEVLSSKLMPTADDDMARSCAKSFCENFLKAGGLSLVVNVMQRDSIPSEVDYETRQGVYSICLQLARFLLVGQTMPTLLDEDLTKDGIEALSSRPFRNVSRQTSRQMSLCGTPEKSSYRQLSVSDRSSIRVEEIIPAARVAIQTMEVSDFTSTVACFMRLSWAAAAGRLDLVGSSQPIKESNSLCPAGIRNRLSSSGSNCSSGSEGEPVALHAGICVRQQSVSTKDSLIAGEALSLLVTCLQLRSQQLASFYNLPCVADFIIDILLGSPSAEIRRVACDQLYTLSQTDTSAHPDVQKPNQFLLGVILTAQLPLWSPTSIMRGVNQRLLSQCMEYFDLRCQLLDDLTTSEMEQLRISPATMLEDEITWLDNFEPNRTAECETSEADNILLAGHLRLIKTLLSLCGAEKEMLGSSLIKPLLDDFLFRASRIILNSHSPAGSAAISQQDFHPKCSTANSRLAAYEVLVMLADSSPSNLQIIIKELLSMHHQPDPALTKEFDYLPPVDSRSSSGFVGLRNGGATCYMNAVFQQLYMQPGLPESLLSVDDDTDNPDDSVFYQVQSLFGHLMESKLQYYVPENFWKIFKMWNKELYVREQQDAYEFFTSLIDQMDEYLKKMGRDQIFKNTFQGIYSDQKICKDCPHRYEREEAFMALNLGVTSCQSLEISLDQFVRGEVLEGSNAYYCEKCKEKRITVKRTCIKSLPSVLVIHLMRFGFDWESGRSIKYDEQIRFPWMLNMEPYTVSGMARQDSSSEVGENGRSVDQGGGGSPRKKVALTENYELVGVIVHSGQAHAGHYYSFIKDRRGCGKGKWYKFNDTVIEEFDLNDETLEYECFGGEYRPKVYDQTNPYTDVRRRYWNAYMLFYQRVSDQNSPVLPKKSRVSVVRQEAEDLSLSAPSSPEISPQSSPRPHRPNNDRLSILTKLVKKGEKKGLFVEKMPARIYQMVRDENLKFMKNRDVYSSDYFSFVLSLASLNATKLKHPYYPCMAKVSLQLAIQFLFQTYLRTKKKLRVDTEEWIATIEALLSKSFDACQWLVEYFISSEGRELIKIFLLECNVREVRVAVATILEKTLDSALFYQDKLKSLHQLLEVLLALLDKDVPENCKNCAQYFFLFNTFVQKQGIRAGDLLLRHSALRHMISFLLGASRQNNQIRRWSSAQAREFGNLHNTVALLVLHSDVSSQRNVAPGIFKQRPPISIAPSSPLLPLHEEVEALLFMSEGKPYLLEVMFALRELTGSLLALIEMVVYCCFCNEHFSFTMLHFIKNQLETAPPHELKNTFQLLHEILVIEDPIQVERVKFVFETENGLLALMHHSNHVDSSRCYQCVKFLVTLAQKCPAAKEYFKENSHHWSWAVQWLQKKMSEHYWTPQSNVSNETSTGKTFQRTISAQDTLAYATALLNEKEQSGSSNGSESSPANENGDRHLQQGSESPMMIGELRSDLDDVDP
Procedure, shortened: as §1

[4] = target: T3, USP25 (UniProt Q9UHP3)
T3 sequence (whole entry): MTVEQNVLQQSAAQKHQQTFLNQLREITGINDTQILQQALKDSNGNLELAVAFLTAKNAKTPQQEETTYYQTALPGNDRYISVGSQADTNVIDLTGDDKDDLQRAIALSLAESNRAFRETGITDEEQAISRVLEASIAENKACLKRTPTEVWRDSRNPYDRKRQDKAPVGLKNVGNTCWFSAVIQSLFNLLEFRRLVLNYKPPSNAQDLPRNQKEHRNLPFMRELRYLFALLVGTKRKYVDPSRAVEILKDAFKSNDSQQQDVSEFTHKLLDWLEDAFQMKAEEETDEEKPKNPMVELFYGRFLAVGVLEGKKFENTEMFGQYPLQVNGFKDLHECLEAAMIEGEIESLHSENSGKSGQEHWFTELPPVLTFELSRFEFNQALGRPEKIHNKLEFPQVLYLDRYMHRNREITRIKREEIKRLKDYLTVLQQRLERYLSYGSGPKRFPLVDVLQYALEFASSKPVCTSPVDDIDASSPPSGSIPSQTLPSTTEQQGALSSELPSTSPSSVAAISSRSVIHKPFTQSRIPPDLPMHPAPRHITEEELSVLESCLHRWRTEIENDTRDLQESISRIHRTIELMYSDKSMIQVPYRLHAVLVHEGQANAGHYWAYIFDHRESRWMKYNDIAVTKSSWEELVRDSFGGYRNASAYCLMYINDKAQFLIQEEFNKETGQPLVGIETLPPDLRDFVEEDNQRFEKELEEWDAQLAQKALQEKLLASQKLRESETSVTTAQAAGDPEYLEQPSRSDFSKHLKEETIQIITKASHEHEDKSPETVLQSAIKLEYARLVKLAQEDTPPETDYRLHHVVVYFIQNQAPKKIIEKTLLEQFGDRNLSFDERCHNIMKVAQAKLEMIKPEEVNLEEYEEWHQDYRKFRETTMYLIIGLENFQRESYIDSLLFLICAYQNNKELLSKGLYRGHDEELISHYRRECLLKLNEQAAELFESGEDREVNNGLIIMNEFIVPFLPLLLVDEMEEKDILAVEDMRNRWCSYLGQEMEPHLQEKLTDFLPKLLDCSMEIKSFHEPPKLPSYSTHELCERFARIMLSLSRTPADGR
Procedure, shortened: as §1

[5] = target: T4, USP28 (UniProt Q96RU2)
T4 sequence (whole entry): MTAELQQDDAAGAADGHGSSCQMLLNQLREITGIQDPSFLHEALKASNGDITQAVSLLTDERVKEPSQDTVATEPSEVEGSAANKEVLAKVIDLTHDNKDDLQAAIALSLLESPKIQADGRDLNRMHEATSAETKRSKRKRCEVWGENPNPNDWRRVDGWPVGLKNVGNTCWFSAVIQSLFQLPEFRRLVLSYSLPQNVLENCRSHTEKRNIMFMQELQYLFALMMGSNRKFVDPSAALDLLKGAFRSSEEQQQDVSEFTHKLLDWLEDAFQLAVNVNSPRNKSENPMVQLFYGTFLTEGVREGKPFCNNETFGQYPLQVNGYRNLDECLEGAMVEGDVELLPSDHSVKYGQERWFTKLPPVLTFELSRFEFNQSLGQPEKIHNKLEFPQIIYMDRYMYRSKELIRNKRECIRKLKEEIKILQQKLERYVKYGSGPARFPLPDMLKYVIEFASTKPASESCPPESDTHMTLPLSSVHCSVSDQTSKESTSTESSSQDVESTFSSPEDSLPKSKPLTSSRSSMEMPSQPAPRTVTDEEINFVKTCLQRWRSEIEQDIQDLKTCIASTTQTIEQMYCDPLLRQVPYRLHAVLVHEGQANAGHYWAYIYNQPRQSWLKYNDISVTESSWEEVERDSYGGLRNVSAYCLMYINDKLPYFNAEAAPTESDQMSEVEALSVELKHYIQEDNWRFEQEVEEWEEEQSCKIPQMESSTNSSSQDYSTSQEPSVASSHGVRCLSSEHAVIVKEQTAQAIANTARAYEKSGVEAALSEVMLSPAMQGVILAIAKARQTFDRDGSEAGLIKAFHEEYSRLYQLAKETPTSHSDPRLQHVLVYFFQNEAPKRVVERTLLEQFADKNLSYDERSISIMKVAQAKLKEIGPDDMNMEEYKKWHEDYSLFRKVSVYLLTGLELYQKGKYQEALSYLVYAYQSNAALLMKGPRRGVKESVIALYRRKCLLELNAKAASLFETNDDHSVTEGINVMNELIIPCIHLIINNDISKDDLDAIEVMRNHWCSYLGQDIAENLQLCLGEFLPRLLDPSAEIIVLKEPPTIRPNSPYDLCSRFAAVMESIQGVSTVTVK
Procedure, shortened: as §1

Measured: log2 ratio of Biotin-Ahx-Ub-VS probe labelling

Cc1cccc(NC(=O)[C@@H]2CCCN2C(=O)CCl)n1
inactive: [1] -0.349 | [2] -0.038 | [3] -0.45 | [4] -0.327 | [5] -0.61
